PubChem BioAssay (Tox21)
Inconclusive results are not listed. A number with no mark means an inactive call. Activity calls are given as the source filed them. Calls come from the whole dose curve; as a rule, active = well fitted cell-killing curve with a large enough effect in the repeat runs; inconclusive = weak or mixed curves, or effect the other way; inactive = flat fitted curve, though single readings scatter.

Test: qHTS RealTime-Glo MT Cell Viability Assay in HepG2 cells - 40 hour (AID 1224870); note: nearly all actives have a fitted effect of over 50% in size
Settings: RealTime-Glo luminescence; series mostly up to 76.8 µM; activity change, negative = cytotoxic: at the top concentration
Text: National Center for Advancing Translational Sciences [NCATS]
NIH Chemical Genomics Center [NCGC]
U.S. Environmental Protection Agency [EPA]
National Institutes of Environmental Health Sciences [NIEHS]
National Toxicology Program [NTP]
U.S. Food and Drug Administration [FDA]
Measure of cell viability is critical in the cell-base assay. Analysis of cell viability is necessary for the characterization of cell responses to cytotoxic drugs and environmental stress. A RealTime-Glo MT Cell Viability Assay to monitor cell viability in real time of continues cell culture during 40 hours of compound treatment was used to screen Tox21 10K library compounds in HepG2 cells. The RealTime-Glo MT Cell Viability Assay is a nonlytic, homogeneous, bioluminescent method to measure cell viability in real time using a simple, plate-based method. The assay involves adding NanoLuc luciferase and a cell-permeant prosubstrate to cells in culture. Viable cells reduce the proprietary prosubstrate to generate a substrate for NanoLuc luciferase. This substrate diffuses from cells into the surrounding culture medium, where it is rapidly used by the NanoLuc Enzyme to produce a luminescent signal. The signal correlates with the number of viable cells, making the assay well suited for cytotoxicity studies.
Tox21 Assay Protocol Summary:
The mixture of HepG2 cell suspension and reagents were dispensed at 600cells/6 ul/well in 1536-well tissue culture treated black solid bottom plates using a Multidrop dispenser. After the assay plates were incubated at a 37 C/5% CO2 incubator for 5 hours, 23 nL of compounds dissolved in DMSO, positive and negative controls was transferred to the assay plate by a pintool work station. The plates were incubated at 37 C for 40 hours. The luminescence intensity were measured at 0h, 8h, 16h, 24h, 32h and 40h time points using ViewLux plate reader during compound treatment.
% is set by controls: 0 for no effect and ±100 for the full control effect; potency is the fitted concentration of half-maximal effect.

Row | SMILES | activity change, negative = cytotoxic | Potency
1 | O.O.O.O=C([O-])[C@H]([O-])[C@@H]([O-])C(=O)[O-].O=C([O-])[C@H]([O-])[C@@H]([O-])C(=O)[O-].[K+].[K+].[Sb+3].[Sb+3] | -13.4% | 
2 | N#CC(C#N)=NNc1cccc(Cl)c1 |  | 19.5 µM (active)
3 | O=C(N[C@H]1N=C(c2ccccc2F)c2cccc3c2N(CC3)C1=O)c1cc2ccccc2[nH]1 | -13.5% [at 35.3 µM] | 
4 | c1ccc2c(c1)cc1ccc3cccc4ccc2c1c34 | -2.43% | 
5 | CCOP(=O)(OCC)Oc1cc(C)nc(C(C)C)n1 | 3.25% | 
6 | O=P(Cl)(Cl)Cl | -3.28% | 
7 | COc1ccc(Cc2nccc3cc(OC)c(OC)cc23)cc1OC | -25.8% [at 35.3 µM] | 
8 | BrCC(Br)(Br)Br | -2.14% | 
9 | N#Cc1ccc(N(CC(N)=O)CC(F)(F)F)cc1C(F)(F)F | 0.424% | 
10 | Oc1cccc(Cl)c1Cl | 4.18% | 
11 | O=C(Cl)c1ccccc1F | -0.0782% | 
12 | CC(C)(C)c1ccc(OP(=O)(Oc2ccccc2)Oc2ccccc2)cc1 | -0.347% | 
13 | COC(=O)/C=C(\C)OP(=O)(OC)OC | 0.747% | 
14 | O=S1(=O)OCC2C(CO1)C1(Cl)C(Cl)=C(Cl)C2(Cl)C1(Cl)Cl (stereo not given) | -19% | 
15 | CCOP(=O)(OCC)Oc1nc(Cl)c(Cl)cc1Cl | -0.254% | 
16 | CCN(CC)C(=O)N[C@@H]1C=C2c3cccc4[nH]cc(c34)C[C@@H]2N(C)C1 | 3.26% [at 35.3 µM] | 
17 | C[C@]12C/C(=C/O)C(=O)C[C@@H]1CC[C@@H]1[C@@H]2CC[C@@]2(C)[C@H]1CC[C@]2(C)O | -7.26% [at 35.3 µM] | 
18 | S=C=Nc1ccccc1 | 0.0302% | 
19 | CC(C)[C@@H](Nc1ccc(C(F)(F)F)cc1Cl)C(=O)OC(C#N)c1cccc(Oc2ccccc2)c1 (stereo not given in full) | 5.36% | 
20 | [F][Sn]([c]1ccccc1)([c]1ccccc1)[c]1ccccc1 |  | 0.219 µM (active)

Row | SMILES | activity change, negative = cytotoxic | Potency
21 | CC#C[C@]1(O)CC[C@H]2[C@@H]3C[C@H](C)C4=CC(=O)CC[C@]4(C)[C@H]3CC[C@@]21C | -9.67% [at 35.3 µM] | 
22 | CC[C@]1(O)CC[C@H]2[C@@H]3CCC4=CCCC[C@@H]4[C@H]3CC[C@@]21C | -4.16% [at 35.3 µM] | 
23 | CCCCc1ccccc1 | -6.01% | 
24 | CNN | 0.069% | 
25 | CCCCC/C=C\C/C=C\C/C=C\C/C=C\CCCC(=O)NCC(=O)O | 0.364% [at 35.3 µM] | 
26 | CC(Cc1ccc(O)cc1)NCC(O)c1cc(O)cc(O)c1 (stereo not given) | 8.02% [at 35.3 µM] | 
27 | Cc1nn(-c2cc(NS(C)(=O)=O)c(Cl)cc2Cl)c(=O)n1C(F)F | -0.0494% | 
28 | CC(=O)[O-].CC(=O)[O-].[Co+2] | 2.09% | 
29 | NC1CCC(CC2CCC(N)CC2)CC1 (stereo not given) | 1.58% | 
30 | c1ccc(N=NNc2ccccc2)cc1 |  | inactive
31 | CC(Cc1ccc(OCC(=O)O)cc1)NCC(O)c1csc(C(F)(F)F)n1 (stereo not given) | 0.594% | 
32 | CC[N+]1(CC)CCC(OC(=O)C(O)(c2ccccc2)c2ccccc2)C1 (stereo not given) | 1.32% [at 35.3 µM] | 
33 | COC(=O)N(OC)c1ccccc1COc1ccn(-c2ccc(Cl)cc2)n1 | -16.8% | 
34 | N#Cc1c2ccccc2cc2ccccc12 | 11.3% | 
35 | C[N+]1(C)[C@@H]2CC[C@H]1CC(OC(=O)C(CO)c1ccccc1)C2 (stereo not given in full) |  | 23.9 µM (active)
36 | CCCCC(CC)COC(=O)c1ccccc1C(=O)OCC(CC)CCCC (stereo not given) | -7.89% | 
37 | CSC(=O)c1c(C(F)F)nc(C(F)(F)F)c(C(=O)SC)c1CC(C)C | -5.18% | 
38 | CC(=O)[O-].CC(=O)[O-].CC(=O)[O-].[Cr+3] | 1.15% | 
39 | N#CCCl | -11.9% | 
40 | Cc1cc(C2CC2)nc(Nc2ccccc2)n1 | -20.1% | 
